About 83,000 compounds went through this panel and 20% of them were active in at least one assay; those are over-represented in the sample as a whole.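 Activity criterion: percent growth below 10, measured after cells in 96-well plates were exposed to a single compound concentration for 48 hours.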 Active and inactive are the calls of the source.
Assays:
Assay in all cases: NCI-60 one-dose screen, 48 h (100 = growth as untreated, 0 = no growth, -100 = all killed)
Settings in all cases: 10 µM unless noted
T-47D breast = tested on: T-47D breast
BT-549 breast = tested on: BT-549 breast
MDA-MB-435 melanoma = tested on: MDA-MB-435 melanoma
SW-620 colon = tested on: SW-620 colon
MCF7 breast = tested on: MCF7 breast
HCT-116 colon = tested on: HCT-116 colon
HCC-2998 colon = tested on: HCC-2998 colon
KM12 colon = tested on: KM12 colon

Measured: growth

O=C1Nc2ccccc2/C1=C\c1nc(-c2ccccc2F)n2ccccc12
inactive: T-47D breast 21.2% | BT-549 breast 24.5% | MDA-MB-435 melanoma 44.1% | SW-620 colon 26.2% | MCF7 breast 27.8% | HCC-2998 colon 86.1% | KM12 colon 34.4%
active: HCT-116 colon -36.4%

N#Cc1c(N)nnn1Cc1cc(=O)oc2c1ccc1ccccc12
inactive: T-47D breast 92.3% | BT-549 breast 99.9% | MDA-MB-435 melanoma 105% | SW-620 colon 97.7% | MCF7 breast 92.6% | HCT-116 colon 106% | HCC-2998 colon 105% | KM12 colon 103%

C=C1CC[C@@H]2[C@](C)(COC(C)=O)[C@H](OC(C)=O)CC[C@@]2(C)[C@@H]1CC(Sc1ccccc1)C1=CCOC1=O (stereo partly drawn)
inactive: MDA-MB-435 melanoma 101% | HCC-2998 colon 44.7% | KM12 colon 18.6%
active: T-47D breast 7.94% | BT-549 breast -22.6% | SW-620 colon 0.833% | MCF7 breast 2.14% | HCT-116 colon -34.6%

N#Cc1cccc(-c2c(-c3ccc4ccccc4c3)oc3ccccc3c2=O)c1
active: MDA-MB-435 melanoma -26.8%
inactive: T-47D breast 45.1% | BT-549 breast 34.1% | SW-620 colon 14.6% | MCF7 breast 20.3% | HCT-116 colon 12.4% | HCC-2998 colon 68.8% | KM12 colon 25.9%

O=C(O)c1[nH]c(=O)[nH]c(=O)c1[N+](=O)[O-]
inactive: T-47D breast 109% | BT-549 breast 107% | MDA-MB-435 melanoma 106% | SW-620 colon 109% | MCF7 breast 98.8% | HCT-116 colon 100% | HCC-2998 colon 99.2% | KM12 colon 115%

Cc1nc2ncnc(Cl)c2[nH]1
inactive: T-47D breast 95.7% | BT-549 breast 105% | MDA-MB-435 melanoma 105% | SW-620 colon 103% | MCF7 breast 91.3% | HCT-116 colon 84.3% | HCC-2998 colon 98.6% | KM12 colon 102%

O=C1Nc2ccc(I)cc2C1=O
inactive: T-47D breast 106% | BT-549 breast 80.1% | MDA-MB-435 melanoma 103% | SW-620 colon 65.2% | MCF7 breast 71.5% | HCT-116 colon 71.8% | HCC-2998 colon 62.9% | KM12 colon 82.8%

CN(C)CCCC1(c2ccc(F)cc2)OCc2cc(-c3cncc4ccccc34)ccc21 (stereo not drawn)
inactive: T-47D breast 55.9% | BT-549 breast 76.8% | SW-620 colon 34.2% | MCF7 breast 23.5% | HCT-116 colon 22.5% | KM12 colon 34.5%
active: MDA-MB-435 melanoma 8.32% | HCC-2998 colon 7.15%

CC(C)=NNc1ccccn1
inactive: T-47D breast 15.4% | BT-549 breast 62.5% | MDA-MB-435 melanoma 55.2% | SW-620 colon 26.2% | MCF7 breast 18% | HCT-116 colon 23.6% | HCC-2998 colon 48.1% | KM12 colon 38.2%

C=C1C(=O)O[C@H]2[C@H]1CC/C(COC(=O)CSCCSCC(=O)OC/C1=C/CC[C@@]3(C)O[C@H]3[C@H]3OC(=O)C(=C)[C@@H]3CC1)=C\CC[C@@]1(C)O[C@@H]21
inactive: T-47D breast 29.5% | MDA-MB-435 melanoma 34.3% | MCF7 breast 18.1% | HCC-2998 colon 25.8% | KM12 colon 51.1%
active: BT-549 breast -16.3% | SW-620 colon 2.85% | HCT-116 colon -31.6%

COc1ccc2c(O)c(/C=C3\N=Nc4ccccc43)oc2c1C[C@@H]1CCNC[C@H]1F
active: SW-620 colon 6.01% | HCT-116 colon -68.2%
inactive: T-47D breast 94.3% | BT-549 breast 73.8% | MDA-MB-435 melanoma 68.3% | MCF7 breast 18.3% | HCC-2998 colon 78% | KM12 colon 10.9%

OCCNCCCOc1ccc2ncnc(Nc3ccc(Oc4cccc(C(F)(F)F)c4)c(Cl)c3)c2c1
active: MDA-MB-435 melanoma -65.2% | SW-620 colon -84.2% | MCF7 breast -40% | HCC-2998 colon -75.1% | KM12 colon 3.05%
inactive: T-47D breast 38.7% | BT-549 breast 95.6% | HCT-116 colon 12.7%

C#CCOc1cccc(Nc2ncnc3c(NC(=O)C=C)cccc23)c1
inactive: SW-620 colon 15.2% | MCF7 breast 16.4% | HCC-2998 colon 79%
active: T-47D breast 4.83% | BT-549 breast 8.49% | MDA-MB-435 melanoma 2.2% | HCT-116 colon 6.27% | KM12 colon 9.96%

Cc1nn(-c2ccccc2)c(Oc2ccccn2)c1-c1nc2ccccc2s1
inactive: T-47D breast 88% | BT-549 breast 95.4% | MDA-MB-435 melanoma 103% | SW-620 colon 105% | MCF7 breast 84% | HCT-116 colon 91.5% | HCC-2998 colon 103% | KM12 colon 87.6%

CN(C)CCNc1nc2c3cc(Cl)ccc3nn2c2ccccc12
inactive: T-47D breast 86.6% | BT-549 breast 73% | MDA-MB-435 melanoma 65.3% | SW-620 colon 23.7% | MCF7 breast 35.3% | HCT-116 colon 22.9% | HCC-2998 colon 56.3% | KM12 colon 39.5%

COc1ccccc1Nc1nc2c(s1)C1=CC[C@H]3[C@@H]4CC[C@H]([C@H](C)CCCC(C)C)[C@@]4(C)CC[C@@H]3[C@@]1(C)CC2
inactive: T-47D breast 105% | BT-549 breast 110% | MDA-MB-435 melanoma 103% | SW-620 colon 101% | MCF7 breast 113% | HCT-116 colon 102% | HCC-2998 colon 101% | KM12 colon 101%

CCCCCC(=O)OCC(=O)O[C@@H]1C[C@]2(C(C)C)O[C@@]1(C)[C@@H]1CC[C@@H](C)[C@H]1[C@@H]2OC(=O)/C=C/c1ccccc1
inactive: T-47D breast 21.4% | BT-549 breast 12.6% | MDA-MB-435 melanoma 99.4% | SW-620 colon 48.9% | MCF7 breast 26.8% | HCT-116 colon 74% | HCC-2998 colon 88.5% | KM12 colon 85%

Brc1ccc2[nH]cc(-c3nonc3-c3c[nH]c4ccccc34)c2c1
inactive: BT-549 breast 73.9% | MDA-MB-435 melanoma 47.1% | SW-620 colon 60.4% | MCF7 breast 29.3% | HCT-116 colon 36.9% | HCC-2998 colon 21.5% | KM12 colon 16%
active: T-47D breast 5.65%

Fc1ccc2[nH]cc(-c3nonc3-c3c[nH]c4ccc(Br)cc34)c2c1
inactive: BT-549 breast 55.5% | MDA-MB-435 melanoma 47.5% | SW-620 colon 28.5% | MCF7 breast 12.6% | HCT-116 colon 20.2%
active: T-47D breast 3.33% | HCC-2998 colon 2.9% | KM12 colon 7.15%

COc1ccc(/C=N/NC(=O)CCN2c3ccccc3Sc3ccccc32)cc1
active: MDA-MB-435 melanoma 8.72%
inactive: T-47D breast 81.5% | BT-549 breast 84.8% | SW-620 colon 57.4% | MCF7 breast 42.7% | HCT-116 colon 69.4% | HCC-2998 colon 92.3% | KM12 colon 53.8%

CC(C)(C)n1cc(-c2ccnc(NCCCNS(=O)(=O)c3ccc(F)cc3)c2)c(-c2cccc(F)c2)n1
inactive: T-47D breast 24.6% | BT-549 breast 50.2% | MDA-MB-435 melanoma 73.8% | SW-620 colon 22.4% | MCF7 breast 41.2% | HCT-116 colon 37% | HCC-2998 colon 54.7% | KM12 colon 40.9%

COc1cc(-c2cc(-c3cccs3)c(C#N)c(N3CCOCC3)n2)cc(OC)c1OC
active: SW-620 colon 4.28%
inactive: T-47D breast 89% | BT-549 breast 75.8% | MDA-MB-435 melanoma 92.8% | MCF7 breast 61.9% | HCT-116 colon 51.7% | HCC-2998 colon 86.4% | KM12 colon 105%

CN1CCN(C(=O)c2ccc(NC(=O)Nc3ccc(-c4nc(N5CCOCC5)c5cccn5n4)cc3)cc2)CC1
inactive: SW-620 colon 11%
active: T-47D breast -34.3% | BT-549 breast -9.61% | MDA-MB-435 melanoma 0.865% | MCF7 breast 5.32% | HCT-116 colon 7.02% | HCC-2998 colon 5.54% | KM12 colon 9.01%

O=c1oc2c(cnc3ccccc32)cc1-c1ccsc1
inactive: T-47D breast 85.9% | BT-549 breast 100% | MDA-MB-435 melanoma 102% | SW-620 colon 96.8% | MCF7 breast 33.2% | HCT-116 colon 99.7% | HCC-2998 colon 123% | KM12 colon 94%

C=C1C(=O)O[C@H]2[C@H]1CC/C(COC(=O)NCc1ccc(Cn3c(=O)sn(CCI)c3=O)cc1)=C\CC[C@@]1(C)O[C@@H]21
inactive: T-47D breast 27.1% | BT-549 breast 69.8% | MDA-MB-435 melanoma 57.1% | MCF7 breast 24.7% | HCT-116 colon 20% | HCC-2998 colon 107% | KM12 colon 91.5%
active: SW-620 colon -2.89%

C=C1C(=O)O[C@H]2[C@H]1CC/C(COC(=O)CCSCCC(=O)OC/C1=C/CC[C@@]3(C)O[C@H]3[C@H]3OC(=O)C(=C)[C@@H]3CC1)=C\CC[C@@]1(C)O[C@@H]21
inactive: T-47D breast 19.1% | KM12 colon 34.3%
active: BT-549 breast -9.47% | MDA-MB-435 melanoma 8.02% | SW-620 colon -23.5% | MCF7 breast 9.43% | HCT-116 colon -60.2% | HCC-2998 colon -1.54%

CC(=O)c1cc(O)c2ccccc2c1O
inactive: T-47D breast 87.1% | BT-549 breast 91.7% | MDA-MB-435 melanoma 111% | SW-620 colon 108% | MCF7 breast 75.2% | HCT-116 colon 95.4% | HCC-2998 colon 166% | KM12 colon 106%

CS(=O)(=O)Nc1cc(-c2ccc3ncnc(Nc4c(Cl)ccc5c4OCO5)c3c2)cnc1Cl
active: T-47D breast -30.6% | BT-549 breast -26% | MDA-MB-435 melanoma -24.9% | SW-620 colon 2.07% | MCF7 breast 0.196% | HCT-116 colon -22.6% | HCC-2998 colon -36% | KM12 colon -39.7%

c1ccc(C2=NN[C@H](c3cn(-c4ccccc4)nc3-c3ccccc3)C2)cc1
inactive: T-47D breast 43.5% | BT-549 breast 48.7% | MDA-MB-435 melanoma 67% | SW-620 colon 55.7% | MCF7 breast 74.4% | HCT-116 colon 22.8% | HCC-2998 colon 64.6% | KM12 colon 62.8%

COc1ccc2[nH]cc(-c3nc(-c4cn(C)c5c(Cl)nccc45)cs3)c2c1
inactive: T-47D breast 11.6% | BT-549 breast 45% | MCF7 breast 43.9% | HCT-116 colon 43.9% | HCC-2998 colon 62% | KM12 colon 32%
active: MDA-MB-435 melanoma 6.78% | SW-620 colon -5.25%

COC(=O)[C@]1(C)CCC[C@]2(C)[C@H]3C[C@H]4C(C(C)C)=C[C@]3(CC[C@H]21)[C@H]1[C@@H]4[C@@H](OCCC#N)CC[C@@H]1OCCC#N
inactive: BT-549 breast 19.8% | MDA-MB-435 melanoma 42.7% | SW-620 colon 47.8% | HCT-116 colon 15.4% | HCC-2998 colon 65.1% | KM12 colon 40.2%
active: T-47D breast 9.81% | MCF7 breast 9.07%

Source: PubChem BioAssay (NCI)
